12-LOX inh: inhibitors of human 12S-lipoxygenase ALOX12 | P18054 | purified 12hLO, xylenol orange hydroperoxide absorbance | Potency, µM (top dose mostly 108 µM), without a hit: top-dose activity change, negative = inhibition, most hits filed as inhibitors | 1.1% of 580,000 active | AID 1671190; further: on the % scale 0 is the no-effect control and ±100 the full control effect
Target sequence (P18054 whole entry, looked up): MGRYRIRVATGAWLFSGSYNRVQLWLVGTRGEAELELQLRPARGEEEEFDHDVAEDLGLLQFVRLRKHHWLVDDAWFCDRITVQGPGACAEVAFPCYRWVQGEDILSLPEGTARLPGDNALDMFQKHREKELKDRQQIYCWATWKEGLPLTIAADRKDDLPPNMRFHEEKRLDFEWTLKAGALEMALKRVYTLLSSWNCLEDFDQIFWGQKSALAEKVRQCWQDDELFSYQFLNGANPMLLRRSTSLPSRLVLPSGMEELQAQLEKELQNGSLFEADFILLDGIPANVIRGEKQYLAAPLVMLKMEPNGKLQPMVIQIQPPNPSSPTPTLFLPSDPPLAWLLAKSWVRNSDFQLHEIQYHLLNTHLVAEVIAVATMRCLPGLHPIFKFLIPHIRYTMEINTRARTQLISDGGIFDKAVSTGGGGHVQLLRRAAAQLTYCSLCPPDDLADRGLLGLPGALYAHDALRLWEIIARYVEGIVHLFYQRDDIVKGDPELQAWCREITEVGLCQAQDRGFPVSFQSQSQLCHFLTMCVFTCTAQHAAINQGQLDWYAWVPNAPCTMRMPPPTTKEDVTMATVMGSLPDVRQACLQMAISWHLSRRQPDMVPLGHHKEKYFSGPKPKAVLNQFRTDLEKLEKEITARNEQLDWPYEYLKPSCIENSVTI
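Hydroperoxide product was detected by ferrous iron/xylenol orange as the 573 to 405 nm absorbance ratio. Arachidonic acid at 40 uM (final) was turned over for 30 min at room temperature by 150 nM human 12hLO, pH 7.0 Hepes buffer, after 15 min compound preincubation.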
TGFb SMAD3 inh: blocks TGF-b signaling | HepG2 CAGA-GFP TGF-b/SMAD3 reporter, GFP fluorescence, 18 h; TGF-beta stimulated, 500 pg/mL final | Potency, µM (top dose mostly 46.1 µM), inactives show at the highest dose activity, negative = inhibition, usual class: inhibitors | 1.2% of 410,000 active; further: on the % scale 0 is the no-effect control and ±100 the full control effect; nearly all actives have a fitted effect of over 65% in size
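HEPG2 CAGA-GFP, 1000 cells/well; 2 h settle, 37 C; cpd via pin tool; TGF-b 500 pg/mL final; 18 h, 37 C; GFP imaging ex488/em500-530; %Activity normalised to -TGF-b and +DMSO controls; CRC fit, curve class.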
HepG2 viability: kills HepG2 cells in TGF-b inhibitor counter-screen. HepG2 CAGA-GFP viability, ATP luminescence, 18 h. Potency, µM (highest dose often 46.1 µM), for inactives: at the highest dose activity change, negative = cytotoxicity, hits mostly cytotoxic. 0.76% of 410,000 active. AID 588856
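HepG2 CAGA-GFP cells (1000/well, DMEM with 1% FBS) received compound, then TGF-beta at 500 pg/mL final, and were incubated 18 hours at 37 degrees C. Viability was read by CellTiter-Glo luminescence. Media-only wells were set as complete cell-killing and DMSO as no toxicity.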
S2 tox: reduces viability in counter-screen for ATXN expression inhibitors; S2 cells (HEK-293 line with an ATXN2-luciferase reporter) viability, CellTiter-Fluor protease fluorescence, 24 h; Potency, µM (titrated, usually from 56.7 µM), usual class: cytotoxic; 0.49% of 400,000 active; further: nearly all actives have a fitted effect of over 40% in size
ATXN2 expr inh: inhibitors of ATXN2 expression. HEK-293 ATXN2-luciferase reporter, luminescence, 24 h. Potency, µM (highest dose often 57 µM), inactives show at the top dose activity change, negative = inhibition, hits mostly inhibitors. 0.72% of 360,000 active; further: on the % scale 0 is the no-effect control and ±100 the full control effect; nearly all actives have a fitted effect of over 55% in size
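ATXN2-luciferase reporter cells (luciferase flanked by upstream and downstream ATXN2 gene portions) were treated 24 h at 37 °C with compounds at up to 57 uM. SteadyGlo luminescence gave expression; GF-AFC fluorescence gave viability.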
Starred values were filed as active, the others as inactive; i = inactive; u = inconclusive; x = no result shown; [ ] = remark or other dose. Only some compounds are listed: those with a hit (about 2.7% of all), similar ones and a draw of the others. The call rests on the fitted dose curve; in most records, active means well fitted curve in the direction sought with a large enough effect; inconclusive means small, poorly fitted or top-dose-only effect, or another doubt; inactive means no such curve, though single readings can be large; an effect the other way counts as inactive or inconclusive. Potency means the concentration at half of the fitted maximal effect.

SMILES	12-LOX inh	TGFb SMAD3 inh	HepG2 viability	S2 tox	ATXN2 expr inh
CN(C)/C=C1/Oc2c(ccc3ccccc23)C1=O	0%	13%	-1%	i	-20%
CCN1CCC(N(Cc2ccc3c(c2)OCO3)C(=O)Nc2ccc(Br)c(C)c2)CC1	u	u	-95%	u	25µM*
CCN(CC)c1ccc(N=C2C(=O)Nc3ccccc32)cc1	7%	u	13µM*	u	u
O=C(CNC(=O)c1ccccc1Br)N/N=C/c1cc(Br)ccc1O	2%	-17%	-8%	i	10µM*
COc1ccc(C)cc1NC(=O)CSc1nc(=O)n(Cc2cccnc2)c2c1CCC2	-4%	-23%	-14%	i	-7%
CC(=O)NC1CCCc2c1[nH]c1ccc(Cl)cc21 (centres undefined)	7%	x	x	x	x
Cc1ccc(OCC(=O)N/N=C/C=C/c2ccco2)cc1C	40µM*	-16%	-4%	i	-9%
Nn1c(SCC(=O)Nc2cccc(C(F)(F)F)c2)nnc1-c1cc(-c2ccc(Cl)cc2)n[nH]1	5%	x	x	x	x
Cc1cccc(C)c1OCC(=O)Nc1nonc1-c1ccc(Br)cc1	u	u	-41%	u	u
O=C(Nc1ccc(S(=O)(=O)N2CCCC2)cc1)c1ccc([N+](=O)[O-])o1	x	u	13µM*	x	u
c1ccc(C(CNc2ncncn2)N2CCCCCC2)cc1 (centres undefined)	-16%	x	x	x	x
CCOC(=O)c1c(-c2ccccc2)oc2ccc(OCC(O)CNCCN(C)C)cc12 (centres undefined)	-6%	u	14µM*	x	-36%
O=C(Nc1ncn[nH]1)C1CC(=O)N(c2ccc3c(c2)OCCO3)C1 (centres undefined)	8%	x	x	x	x
O=C(Nc1ccc(Cl)cc1)N1CCC(c2nn(-c3ccc(Cl)cc3)c(=O)[nH]2)CC1	13µM*	x	x	x	x
CCCC(c1nnnn1Cc1ccc2c(c1)OCO2)N1CCC(C(N)=O)CC1 (centres undefined)	-1%	-2%	20µM*	i	-4%
CCc1c2c(nc3ccc4c(c13)OCCO4)-c1nc3ccccc3c(=O)n1C2	x	2%	-31%	x	x
Cc1sc(NC(=O)C2CCCCC2)c(C#N)c1-c1ccccc1	u	2%	6%	i	94%
Cc1[nH]nc2c1C(c1ccc(-c3ccc(Cl)cc3)o1)C(C#N)=C(N)O2 (centres undefined)	u	u	-84%	u	4%
CCCCCNC(=O)C(C1CC1)n1c(=O)c(-c2ccco2)nc2ccccc21 (centres undefined)	35µM*	x	x	x	x
Cc1onc(-c2ccccc2)c1C(=O)N/N=C/c1ccc([N+](=O)[O-])s1	u	u	10µM*	i	u
CCCOc1ccc(NC(=O)c2cccc3ccccc23)c2cccnc12	12%	x	x	x	x
CCc1ccc(CNC(=O)c2ccc3nc(CC)c(CC)nc3c2)cc1	-2%	x	x	x	x
O=C(c1nnc(COc2ccc3cnccc3c2)n1-c1ccccc1)N1CCC[C@@H]1c1cccc(F)c1	16%	x	x	x	x
Cc1ccc(Cl)cc1NC(=O)CC(O)(C(F)(F)F)C(F)(F)F	-9%	13µM*	-36%	u	u
Cc1ccc(F)c(C2C3C=CCC(c4ccccc4)C3C(=O)N2Cc2ccccc2)c1 (centres undefined)	x	13µM*	-60%	x	x
SMILES	12-LOX inh	TGFb SMAD3 inh	HepG2 viability	S2 tox	ATXN2 expr inh
Oc1ccc(Br)cc1C1C=C(c2ccc3c(c2)OCO3)NC(c2ccc(F)c(Br)c2)N1 (centres undefined)	x	7.9µM*	-96%	x	x
CN1c2ccccc2N(C)C1(C)c1cccc2ccccc12	35µM*	u	-26%	u	u
CN1C(=O)C(=O)/C(=C(/O)c2ccc(Br)cc2)C1c1ccc(F)cc1 (centres undefined)	25µM*	-6%	-3%	u	-21%
CCn1nc(C(=O)N2CC(C(=O)N3CCOCC3)Oc3ccccc32)c2ccccc2c1=O (centres undefined)	-30%	x	x	x	x
O=C(CSc1nnc2[nH]c(=O)c(Cc3ccccc3)nn12)Nc1cccc(Cl)c1	25µM*	x	x	x	x
CCN1C(=O)/C(=C\c2ccc(-c3cccc(C(=O)OC)c3)o2)SC1=Nc1ccc(C(=O)O)cc1	50µM*	x	x	x	x
Cc1nc(NC(=O)/C=C/c2ccccc2)n[nH]1	-1%	13µM*	16%	i	4%[11.3 µM]
COC(=O)c1ccc(/C=N/OCc2ccc(C(=O)OC)cc2)cc1	-54%	x	x	x	x
Cc1ccccc1OCCN(C)C(=O)NCc1ccc(S(N)(=O)=O)cc1	-3%	x	x	x	x
CCc1cc(C(=O)O)cs1	-17%	x	x	x	x
O=C(CC[C@@H]1CNC(=O)[C@@H]2C[C@H](NC(=O)c3cccc(F)c3)CN12)NCc1cccnc1	72%[176 µM]	x	x	x	x
C[C@@H]1CN([C@H](C)CO)S(=O)(=O)c2ccc(Br)cc2O[C@H]1CN(C)C(=O)Nc1ccc(F)cc1	16%	1%	-4%	u	-1%
COc1cccc(CNc2cnc3ccccc3c2)c1O	32µM*	-13%	0%	i	17%
CCN1CCN(C2=C(NS(=O)(=O)c3ccc(Br)cc3)C(=O)c3ccccc3C2=O)CC1	u	13µM*	18µM*	u	x
CC(OC(=O)c1ccc(CS(C)(=O)=O)cc1)C(=O)c1ccc(Cl)cc1 (centres undefined)	19%	x	x	x	x
COc1ccc(C(=O)N2CCOCC3(CN(Cc4cc(F)ccc4F)C3)C2)cc1OC	1%[176 µM]	x	x	x	x
Cc1ccc(C)c(Nc2nc3nonc3nc2Nc2cccc(C)c2C)c1	-9%	6.3µM*	-45%	x	u
COc1cccc(-c2nn(C)c3sc(C(=O)NCCCN(C)Cc4ccccc4)cc23)c1	0%	-11%	-22%	u	28µM*
O=C1CC(c2ccccc2)Cc2[nH]c(=O)c(C(=O)Nc3ccc(F)cc3)cc21 (centres undefined)	-2%	-3%	-31%	i	9%
COc1cc(O)ccc1-c1nc2ccc(Br)cn2c1Nc1ccccc1C	-16%	u	16µM*	x	x
Cc1ccc(S(=O)(=O)NC(=O)C2(C)CCN2C(=O)c2cccc(F)c2)cc1 (centres undefined)	35µM*	-6%	0%	u	-7%
Cc1ccc(C(=O)Nc2ccc(Br)cc2)cc1S(=O)(=O)NCc1ccccc1	u	16µM*	-54%	u	u
CCC(C)NC(=O)NCC12CC3CC(CC(C3)C1)C2 (centres undefined)	23%	x	x	x	x

Screening results from PubChem BioAssay.
